# PubChem BioAssay (NCATS)
# Records with an inconclusive call do not appear. Calls of active or inactive are those of the source. Calls follow the shape of the dose curve; as a rule, active = well fitted inhibition curve with a large enough effect; inconclusive = small, poorly fitted or top-dose-only effect; inactive = flat fitted curve, though single readings scatter.
# Test system: PC26
# Test: qHTS profiling for inhibitors of Plasmodium falciparum proliferation (AID 504749); also: nearly all actives have a fitted effect of over 60% in size;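 as to activity, negative = inhibition: 0% = DMSO vehicle and full inhibition = artemisinin control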
# Settings: P. falciparum in erythrocytes, SYBR Green DNA, 72 h; series mostly up to 28.7 µM; activity, negative = inhibition: at the top concentration
# How it was run: (§1)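 Readout was DNA-dye fluorescence from lysed cultures, ex 485/em 535 nm. Parasitized red cells had grown 72 h with compound; data scaled between 0.29 uM artemisinin and DMSO wells and corrected using vehicle-only plates.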
# Potency is read from the fitted curve at half-maximal effect.
SMILES,"activity, negative = inhibition",Potency
O=[N+]([O-])c1ccccc1,2.14% (inactive),–
O=C1CC[C@@]2(O)C3Cc4ccc(O)c5c4C2(CCN3CC2CC2)[C@H]1O5 (stereo partly specified),0.467% (inactive),–
O=C/C=C/c1ccccc1,2.22% (inactive),–
CCNC(C)Cc1cccc(C(F)(F)F)c1 (stereo unspecified),-0.349% (inactive),–
CC1CCC(C(C)C)C(OC(=O)c2ccccc2N)C1 (stereo unspecified),-16.5% (inactive),–
c1csc(C2(N3CCCCC3)CCCCC2)c1,-0.267% (inactive),–
c1ccc(C2(N3CCCC3)CCCCC2)cc1,–,13.5 µM (active)
CCC1(CC)C(=O)NC(=O)N(C)C1=O,-14.2% (inactive),–
N#CC(C#N)=Cc1cc(O)c(O)c(O)c1,–,8.49 µM (active)
Oc1cccc[c]1[Hg][Cl],–,12 µM (active)
ClC1C(Cl)C(Cl)C(Cl)C(Cl)C1Cl (stereo unspecified),-5.88% (inactive),–
CCCCCCCCCC(=O)O[C@H]1CC[C@H]2[C@@H]3CCC4=CC(=O)CC[C@]4(C)[C@H]3CC[C@]12C,8.02% (inactive),–
CCC1(c2ccccc2)C(=O)NC(=O)N(C(=O)c2ccccc2)C1=O (stereo unspecified),-22.5% (inactive),–
Cc1sc2ccccc2c1CC1=NCCN1,3.22% (inactive),–
O=C1CN=C(c2ccccc2)c2cc(Cl)ccc2N1CC1CC1,-10.7% (inactive),–
CC(C)Nc1ccc(Nc2ccccc2)cc1,–,4.78 µM (active)
CC12NC(Cc3ccccc31)c1ccccc12 (stereo unspecified),-7.79% (inactive),–
c1ccc2cc(CC3=NCCN3)ccc2c1,2.12% (inactive),–
Oc1cc(Cl)c(Cl)cc1Cl,7.66% (inactive),–

# Test system: PC49
# Test: as above
# Settings: P. falciparum in erythrocytes, SYBR Green DNA, 72 h; series mostly up to 28.7 µM; activity, negative = inhibition: at the top concentration
# How it was run: as §1
SMILES,"activity, negative = inhibition",Potency
O=[N+]([O-])c1ccccc1,9.93% (inactive),–
O=C1CC[C@@]2(O)C3Cc4ccc(O)c5c4C2(CCN3CC2CC2)[C@H]1O5 (stereo partly specified),7.03% (inactive),–
O=C/C=C/c1ccccc1,9.37% (inactive),–
CCNC(C)Cc1cccc(C(F)(F)F)c1 (stereo unspecified),11.7% (inactive),–
CC1CCC(C(C)C)C(OC(=O)c2ccccc2N)C1 (stereo unspecified),0.254% (inactive),–
CCOP(=O)(OCC)O/C(=C/Cl)c1ccc(Cl)cc1Cl,-3.79% (inactive),–
c1csc(C2(N3CCCCC3)CCCCC2)c1,-2.6% (inactive),–
CCN(CC)C(=O)/C(Cl)=C(\C)OP(=O)(OC)OC,6.03% (inactive),–
CCC1(CC)C(=O)NC(=O)N(C)C1=O,6.98% (inactive),–
CCC1C(C)=NN=C(c2ccc(OC)c(OC)c2)c2cc(OC)c(OC)cc21 (stereo unspecified),-2.13% (inactive),–
C=CCC1(C(C)CCC)C(=O)N=C(S)NC1=O (stereo unspecified),7.04% (inactive),–
F/C(COc1ccc2c(c1)[nH]c1ccccc12)=C1/CN2CCC1CC2,–,2.82 µM (active)
Oc1cccc[c]1[Hg][Cl],–,14.1 µM (active)
C[C@H]1CCC[C@H](O)CCCCCc2cc(O)cc(O)c2C(=O)O1,-0.414% (inactive),–
ClC1C(Cl)C(Cl)C(Cl)C(Cl)C1Cl (stereo unspecified),8.63% (inactive),–
CCC1(c2ccccc2)C(=O)NC(=O)N(C)C1=O (stereo unspecified),16.8% (inactive),–

SMILES,"activity, negative = inhibition",Potency
CCCCCCCCCC(=O)O[C@H]1CC[C@H]2[C@@H]3CCC4=CC(=O)CC[C@]4(C)[C@H]3CC[C@]12C,10.4% (inactive),–
CCC1(c2ccccc2)C(=O)NC(=O)N(C(=O)c2ccccc2)C1=O (stereo unspecified),-12% (inactive),–
COc1ccc2c(c1OC)C(=O)OC2C1c2cc3c(cc2CCN1C)OCO3 (stereo unspecified),5.34% (inactive),–
C=CCN=C=S,8.77% (inactive),–
OC(c1ccccc1)(c1ccccc1)C1CN2CCC1CC2 (stereo unspecified),–,1 µM (active)
CCOc1ccc2c3c1O[C@H]1[C@@H](O)C=C[C@H]4[C@@H](C2)N(C)CC[C@@]341,5.49% (inactive),–
Cc1sc2ccccc2c1CC1=NCCN1,-24.5% (inactive),–
O=C1CN=C(c2ccccc2)c2cc(Cl)ccc2N1CC1CC1,5.84% (inactive),–
CC(C)Nc1ccc(Nc2ccccc2)cc1,-21% (inactive),–
O=c1c2ccccc2[se]n1-c1ccccc1,-13.5% (inactive),–
CC12NC(Cc3ccccc31)c1ccccc12 (stereo unspecified),-19.2% (inactive),–
c1ccc2cc(CC3=NCCN3)ccc2c1,0.28% (inactive),–
C[C@@H](Cc1ccccc1)NCCC(c1ccccc1)c1ccccc1,-28.9% [at 12.8 µM] (inactive),–
CCCN1CCCC2Cc3[nH]ncc3CC21 (stereo unspecified),-5.53% (inactive),–
Oc1cc(Cl)c(Cl)cc1Cl,-0.543% (inactive),–
CN1[C@@H]2CC[C@H]1CC(OC1c3ccccc3CCc3ccccc31)C2 (stereo partly specified),-25% [at 12.8 µM] (inactive),–
